# About 410 targets per protein were measured; listed, in parts, are those with the strongest signals and a random draw of the rest.
# B1: 3FTT (Staphylococcus aureus), Q5HCZ5 (protein)
# chain: MTEKEKMLAEKWYDANFDQYLINERARAKDICFELNHTRPSATNKRKELIDQLFQTTTDNVSISIPFDTDYGWNVKLGKNVYVNTNCYFMDGGQITIGDNVFIGPNCGFYTATHPLNFHHRNEGFEKAGPIHIGSNTWFGGHVAVLPGVTIGEGSVIGAGSVVTKDIPPHSLAVGNPCKVVRKIDNDLPSETLNDETIK
# Legend:
# Assay in all cases: glycan array binding signal (z-score within array); higher = stronger binding
# Conditions in all cases: glycan notation: IUPAC condensed, linker removed
# [1] = molecular target: Fuc(a1-2)Gal(b1-3)GalNAc(a1-3)[Fuc(a1-2)]Gal(b1-4)GlcNAc
# Outline: (§1)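 The binding signal is a Z-score computed within each array. Data were drawn from 3228 arrays in the Consortium for Functional Glycomics database, restricted to those with a known protein sequence. Scores were averaged over arrays of the same protein sequence at different concentrations or buffers, and over linkers, and negative values can be taken as non-binding.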
# [2] = molecular target: Fuc(a1-2)Gal(b1-3)GalNAc(b1-3)Gal
# Outline: as §1
# [3] = molecular target: Fuc(a1-2)Gal(b1-3)GlcNAc(b1-3)Gal(b1-4)Glc
# Outline: as §1
# [4] = molecular target: Fuc(a1-2)Gal(b1-3)GlcNAc(b1-3)[Neu5Ac(a2-6)Gal(b1-4)GlcNAc(b1-6)]Gal(b1-4)Glc
# Outline: as §1
# [5] = molecular target: Fuc(a1-2)Gal(b1-4)[Fuc(a1-3)]GlcNAc(b1-2)Man(a1-3)[Fuc(a1-2)Gal(b1-4)[Fuc(a1-3)]GlcNAc(b1-2)Man(a1-6)]Man(b1-4)GlcNAc(b1-4)GlcNAc
# Outline: as §1
# [6] = molecular target: Fuc(a1-2)Gal(b1-4)[Fuc(a1-3)]GlcNAc(b1-3)GalNAc
# Outline: as §1
# [7] = molecular target: Fuc(a1-2)[GalNAc(a1-3)]Gal(b1-3)GlcNAc(b1-2)Man(a1-3)[Fuc(a1-2)[GalNAc(a1-3)]Gal(b1-3)GlcNAc(b1-2)Man(a1-6)]Man(b1-4)GlcNAc(b1-4)GlcNAc
# Outline: as §1
# [8] = molecular target: Fuc(a1-2)[GalNAc(a1-3)]Gal(b1-3)GlcNAc(b1-2)Man(a1-3)[Fuc(a1-2)[GalNAc(a1-3)]Gal(b1-3)GlcNAc(b1-2)Man(a1-6)]Man(b1-4)GlcNAc(b1-4)[Fuc(a1-6)]GlcNAc
# Outline: as §1
# [9] = molecular target: Fuc(a1-2)[GalNAc(a1-3)]Gal(b1-4)GlcNAc(b1-3)Gal(b1-4)GlcNAc
# Outline: as §1
# [10] = molecular target: Fuc(a1-3)[Gal(b1-4)]GlcNAc(b1-6)GalNAc
# Outline: as §1
# [11] = molecular target: Gal(a1-4)Gal(b1-3)GlcNAc(b1-2)Man(a1-3)[Gal(a1-4)Gal(b1-3)GlcNAc(b1-2)Man(a1-6)]Man(b1-4)GlcNAc(b1-4)GlcNAc
# Outline: as §1
# Gal(a1-4)Gal(b1-4)Glc = molecular target: Gal(a1-4)Gal(b1-4)Glc
# Outline: as §1
# Gal(b1-3)Gal(b1-4)GlcNAc = molecular target: Gal(b1-3)Gal(b1-4)GlcNAc
# Outline: as §1
# Gal(b1-3)GalNAc = molecular target: Gal(b1-3)GalNAc
# Outline: as §1
# [12] = molecular target: Gal(b1-3)[Fuc(a1-4)]GlcNAc(b1-2)Man(a1-3)[Gal(b1-3)[Fuc(a1-4)]GlcNAc(b1-2)Man(a1-6)]Man(b1-4)GlcNAc(b1-4)GlcNAc
# Outline: as §1
# [13] = molecular target: Gal(b1-3)[Fuc(a1-4)]GlcNAc(b1-3)Gal(b1-4)GlcNAc
# Outline: as §1
# [14] = molecular target: Gal(b1-4)GlcNAc(b1-2)Man(a1-3)[Man(a1-6)]Man(b1-4)GlcNAc(b1-4)GlcNAc
# Outline: as §1
# Gal3S(b1-4)Glc6S = molecular target: Gal3S(b1-4)Glc6S
# Outline: as §1
# GalNAc(b1-3)Gal = molecular target: GalNAc(b1-3)Gal
# Outline: as §1
# [15] = molecular target: GalNAc(b1-4)GlcNAc(b1-2)Man(a1-3)[GalNAc(b1-4)GlcNAc(b1-2)Man(a1-6)]Man(b1-4)GlcNAc(b1-4)GlcNAc
# Outline: as §1
# [16] = molecular target: GlcNAc(a1-4)Gal(b1-4)GlcNAc(b1-3)Gal(b1-4)GlcNAc
# Outline: as §1
# [17] = molecular target: GlcNAc(b1-2)[GlcNAc(b1-6)]Man(a1-6)[GlcNAc(b1-2)Man(a1-3)]Man(b1-4)GlcNAc(b1-4)GlcNAc
# Outline: as §1
# [18] = molecular target: GlcNAc(b1-3)[GlcNAc(b1-6)]GalNAc
# Outline: as §1
# [19] = molecular target: Kdn(a2-3)Gal(b1-4)[Fuc(a1-3)]GlcNAc
# Outline: as §1
# Kdn(a2-6)Gal(b1-4)GlcNAc = molecular target: Kdn(a2-6)Gal(b1-4)GlcNAc
# Outline: as §1
# [20] = molecular target: Man(a1-2)Man(a1-2)Man(a1-3)Man
# Outline: as §1
# [21] = molecular target: Man(a1-2)Man(a1-2)Man(a1-6)[Man(a1-3)]Man
# Outline: as §1
# [22] = molecular target: Man(a1-2)Man(a1-3)[Man(a1-2)Man(a1-6)]Man(a1-6)[Man(a1-2)Man(a1-2)Man(a1-3)]Man
# Outline: as §1
# [23] = molecular target: Neu5Ac(a2-3)Gal(b1-3)GlcNAc(b1-3)GalNAc
# Outline: as §1
# [24] = molecular target: Neu5Ac(a2-3)Gal(b1-3)[Neu5Ac(a2-6)]GalNAc
# Outline: as §1
# [25] = molecular target: Neu5Ac(a2-3)Gal(b1-4)GlcNAc(b1-3)Gal
# Outline: as §1
# [26] = molecular target: Neu5Ac(a2-3)Gal(b1-4)[Fuc(a1-3)]GlcNAc(b1-3)Gal(b1-4)GlcNAc
# Outline: as §1
# [27] = molecular target: Neu5Ac(a2-3)Gal(b1-4)[Fuc(a1-3)]GlcNAc(b1-3)Gal(b1-4)[Fuc(a1-3)]GlcNAc(b1-3)Gal(b1-4)[Fuc(a1-3)]GlcNAc
# Outline: as §1
# [28] = molecular target: Neu5Ac(a2-3)Gal6S(b1-4)GlcNAc
# Outline: as §1
# [29] = molecular target: Neu5Ac(a2-3)[Neu5Ac(a2-6)]GalNAc
# Outline: as §1
# [30] = molecular target: Neu5Ac(a2-6)Gal(b1-4)GlcNAc(b1-2)Man(a1-6)[Man(a1-3)]Man(b1-4)GlcNAc(b1-4)GlcNAc
# Outline: as §1
# [31] = molecular target: Neu5Ac(a2-8)Neu5Ac(a2-8)Neu5Ac(a2-3)Gal(b1-4)Glc
# Outline: as §1
# [32] = molecular target: Neu5Ac9Ac(a2-3)Gal(b1-3)GlcNAc
# Outline: as §1
binder,measurement,setting,value
B1,glycan array binding signal (z-score),[1],-0.281
same,glycan array binding signal (z-score),[2],1.06
same,glycan array binding signal (z-score),[3],-0.165
same,glycan array binding signal (z-score),[4],-0.004
same,glycan array binding signal (z-score),[5],0.815
same,glycan array binding signal (z-score),[6],1.26
same,glycan array binding signal (z-score),[7],0.032
same,glycan array binding signal (z-score),[8],0.227
same,glycan array binding signal (z-score),[9],-0.09
same,glycan array binding signal (z-score),[10],0.714
same,glycan array binding signal (z-score),[11],-0.237
same,glycan array binding signal (z-score),Gal(a1-4)Gal(b1-4)Glc,-0.171
same,glycan array binding signal (z-score),Gal(b1-3)Gal(b1-4)GlcNAc,0.256
same,glycan array binding signal (z-score),Gal(b1-3)GalNAc,-0.105
same,glycan array binding signal (z-score),[12],19.9
same,glycan array binding signal (z-score),[13],-0.017
same,glycan array binding signal (z-score),[14],-0.261
same,glycan array binding signal (z-score),Gal3S(b1-4)Glc6S,0.798
same,glycan array binding signal (z-score),GalNAc(b1-3)Gal,-0.332
same,glycan array binding signal (z-score),[15],5.95
same,glycan array binding signal (z-score),[16],0.607
same,glycan array binding signal (z-score),[17],-0.134
same,glycan array binding signal (z-score),[18],-0.288
same,glycan array binding signal (z-score),[19],0.16
same,glycan array binding signal (z-score),Kdn(a2-6)Gal(b1-4)GlcNAc,-0.292
same,glycan array binding signal (z-score),[20],-0.082
same,glycan array binding signal (z-score),[21],-0.073
same,glycan array binding signal (z-score),[22],-0.089
same,glycan array binding signal (z-score),[23],-0.066
same,glycan array binding signal (z-score),[24],-0.057
same,glycan array binding signal (z-score),[25],0.012
same,glycan array binding signal (z-score),[26],0.162
same,glycan array binding signal (z-score),[27],-0.195
same,glycan array binding signal (z-score),[28],0.037
same,glycan array binding signal (z-score),[29],0.223
same,glycan array binding signal (z-score),[30],-0.226
same,glycan array binding signal (z-score),[31],0.056
same,glycan array binding signal (z-score),[32],-0.153
